We go through 40 compounds from ChEMBL document CHEMBL1157539, “Thousands of chemical starting points for antimalarial lead identification” (Nature, 2010).

This test deals with Plasmodium falciparum. Put plainly: GSK_TCMDC: Inhibition of Plasmodium falciparum 3D7 in whole red blood cells, using parasite LDH activity as an index of growth. Test compounds present at 2uM. Format: functional.
For orientation: Inhibition means the drop in the measured response relative to a control, in per cent. The low end stands for little suppression, the high end for strong suppression. On to `O=c1cc(NCCCN(Cc2ccccc2)Cc2ccccc2)[nH]c2ccccc12`, for which the Inhibition was 100%. For the compound `CNC(=O)c1c(NC(=O)c2cccs2)sc2c1CCCC2`, the Inhibition is reported as 94%. As for `NCC1CCCN1Cc1ccc(-c2cccc(-c3nc4cc(F)ccc4[nH]3)c2)cc1.O=C(O)C(F)(F)F` (stereo not given), the Inhibition was determined as 100%. Next, `COc1cccc(CNC(=O)c2ccnc(-c3cccc(CN(C)C4CCN(C)CC4)c3)c2)c1.O=C(O)C(F)(F)F`: 100%.

The compound `CCCC(C)Nc1nc(C)cc(NCCC(=O)Nc2ccc(OC)cc2)n1.O=C(O)C(F)(F)F` (stereo not given) displayed an Inhibition of 97%. On to `Cn1cnc2c(Nc3ccncc3)nc(-c3ccc4ccccc4c3)nc21`, for which the Inhibition was 96%. For `Cc1nc2ccc3ccc(CNc4ccc5c(c4)CN([C@@H](CCC(=O)O)C(=O)O)C5=O)cc3c2c(=O)[nH]1` [OSI-7904], the Inhibition was determined as 94%.

The compound `COc1cccc(C(=O)NCc2cccs2)c1OCc1ccccc1` yielded an Inhibition of 96%. For the compound `COc1ccc2ncc(F)c(CCN3CCC(CNCc4cccc5c4OCO5)CC3)c2n1.Cl`, the Inhibition was determined as 93%. `CCN(CC)CCNC(=O)c1ccc(N/C=C2\C(=O)Nc3ccc(S(=O)(=O)Cc4c(Cl)cccc4Cl)cc32)cc1` registered an Inhibition of 100%. `FC(F)(F)c1ccc2[nH]c(-c3ccc(-c4cccc(CN5CCC(CCN6CCCCC6)CC5)c4)cc3)nc2c1.O=C(O)C(F)(F)F` returned an Inhibition of 100%.

Consider `CCNc1cc(C(=O)N[C@@H](Cc2ccccc2)[C@H](O)CNC2CCC(C)(C)C2)cc(N2CCCCS2(=O)=O)c1.Cl` (stereo not given in full), for which the Inhibition was 96%.

`CCc1ccc(NC(=O)N(CCCn2ccnc2)Cc2csc(-c3ccc(CNCc4ccccc4)cc3)n2)cc1.O=C(O)C(F)(F)F` came in with an Inhibition of 100%. The compound `O=c1cc(NCCC(CNCc2ccoc2)NCc2cc(Br)cc(Br)c2)[nH]c2ccccc12` (stereo not given) displayed an Inhibition of 92%. Under `O=C(O)C(F)(F)F.OCC1CCN(Cc2cccc(-c3ccc(-c4nc5cc(C(F)(F)F)ccc5[nH]4)s3)c2)CC1` stands 99%; under `O=C(Nc1ccc(Cn2nc(Cl)c(N3CCCNCC3)cc2=O)cc1)Nc1ccc(-c2ccccc2)cc1.O=C(O)C(F)(F)F`, 87%; under `O=C(Nc1ccc(Cl)cc1)Nc1ccc(-c2csc(-c3nc4ccccc4[nH]3)c2)cc1`, 90%.

For the compound `COc1cccc2cc(C(=O)N[C@@H](CC(C)C)C(=O)N[C@H](C=NN3CC(=O)NC3=O)CC(C)C)oc12`, the Inhibition amounted to 86%. `COc1ccc(C2=CCN(c3ccc(Cl)c(Cl)c3)C2=O)cc1OCCN1CCCCC1.Cl` returned an Inhibition of 97%. `Nc1ccc(-c2ccc3ccnc(N)c3c2)cn1.O=C(O)C(F)(F)F` registered an Inhibition of 100%. `O=C(COc1ccc(C(=O)c2ccccc2)cc1)Nc1nccs1` registered an Inhibition of 94%.

On to `O=C(N[C@H]1CCN(Cc2ccc(OCCN3CCCC3)c(Cl)c2)C1)c1ccc(Cl)c(Cl)c1.O=C(O)C(F)(F)F`, for which the Inhibition stood at 100%. `COc1ccc2nccc(N3CCC(SCCNS(=O)(=O)c4ccc5c(c4)OCCO5)C3)c2n1.Cl` (stereo not given) gave an Inhibition of 94%. On to `Cc1ccn2c(N(Cc3ccccc3)C(=O)c3ccc(Cl)c(Cl)c3)c(-c3ccccc3)nc2c1`, for which the Inhibition is given as 95%. Compound `COC(=O)C(c1ccc(NC(=O)[C@H](CC(C)C)NC(=O)OC(C)(C)C)cc1)c1ccc(NC(=O)[C@H](CC(C)C)NC(=O)OC(C)(C)C)cc1` came in with an Inhibition of 94%. In turn, `COc1ccc(C2C(C(=O)Nc3ccc(C)c(F)c3)c3cc(OC)c(OC)cc3C(=O)N2C)cc1` (stereo not given) displayed an Inhibition of 81%.

On to `CC[C@H](C)CNC(=O)c1ccnc(-c2cccc(CN3CCC(N4CCCC4)CC3)c2)c1.O=C(O)C(F)(F)F`, for which the Inhibition turned out to be 97%. In turn, `COc1ccccc1CCNc1ncnc2c1[nH]c1ccc(F)cc12` returned an Inhibition of 95%. As to `CCc1nc(N)nc(N)c1-c1ccc(F)c(F)c1`, the Inhibition stood at 98%. Under `C[C@@H]1CN(C(c2cccc(O)c2)c2cccc(C(=O)N(C)c3cccc(F)c3)c2)[C@@H](C)CN1C(c1cccc(O)c1)c1cccc(C(=O)N(C)c2cccc(F)c2)c1.Cl` (stereo not given in full) stands 91%; under `COc1cc2nc(N3CCC(NC(=O)c4cccc(N(C)C)c4)CC3)nc(N)c2cc1OC.O=C(O)/C=C\C(=O)O`, 98%. Under `O=C(Nc1ccc(-c2nc3ccccc3[nH]2)cc1)c1ccc(N2CCCC2)c([N+](=O)[O-])c1` stands 100%; under `COc1ccc(NS(=O)(=O)c2ccc(C(=O)Nc3ccc(C(F)(F)F)cc3)cc2)cc1N1CCN(CC2CC2)CC1.O=C(O)C(F)(F)F`, 92%.

For `O=C(/C=C/c1ccc(Cl)c(Cl)c1)NCCCCCN1CCC(NC(=O)Nc2ccc3c(c2)OCO3)CC1`, the Inhibition is recorded as 100%. In turn, `CSc1ccc(C=CC(=O)NC(=O)c2ccccc2O)cc1` displayed an Inhibition of 97%. With `CC(C)(C)c1ccc(CNC(=O)c2cc(CNC3CCC(N)CC3)ccc2O)cc1` (stereo not given), the Inhibition came out at 94%. In turn, `CCCCN(CCCC)C(=O)CC(O)c1cc2c(Cl)cc(Cl)cc2c2cc(C(F)(F)F)ccc12` (stereo not given) registered an Inhibition of 92%. Regarding `COc1cc(CNCCCNc2nc3ncccc3[nH]2)c2[nH]cc(Br)c2c1`, the Inhibition amounted to 92%. Next, `O=C(Cc1cccc2ccccc12)NC1CCN(c2ccnc3cc(Cl)ccc23)C1.O=C(O)C(F)(F)F` (stereo not given): 82%. Under `O=C1CCCC1Sc1nc2ccccc2c(=O)n1-c1ccc(Cl)c(Cl)c1` (stereo not given) stands 97%.
